The test system of the first experiment is FXR:RXRa (NR concentration 270 nM, RXRa partner concentration 90 nM). Description: PBM binding z-score (relative to random genomic background probes); higher = stronger binding; sequences stand for … in GC…GCGATTGACAGCGTAGAATGAAGG
In outline:
(§1)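 Probes were double-stranded and carried 34-nt variable regions with direct-repeat seeds, single-nucleotide variants, half-site ablations and random human genomic background sequences, printed on custom Agilent 4×180K protein-binding microarrays. Arrays were incubated 1 h with ligand-free nuclear receptor dimers in PBS pH 7.4, 2% milk, 0.02% Triton X-100, 1 mM DTT, 0.2 mg/mL BSA and 0.4 mg/ml salmon testes DNA. Antibodies against each partner (one per run) detected binding, and scanned fluorescence was regression-normalized. Binding z-scores use the random background probes as reference.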
In turn, TCTTGTAGATTAGCAGGTTAAGAAAGCTGGCCAA displayed a PBM binding z-score of 0.383.
Still for that read-out and setting: with CGAACTAGGTCAGAACAGGACAGTGAAGGATGAT the figure was 1.69.
Turning to CCTACTGGCCCAAAGGTCATTGATTCCAATGCTC, the PBM binding z-score turned out to be 4.8.
The same measure, in the same setting: as for CGAACCAGGGCATGAGTTGATAGCAAATGCCGAT, the figure is -0.0641; as for TTCCCAAGGTGAAAGGTCGTTGATGCACGCCTTG, 3.69.
On the same count and under the same terms, with CCTGCTACGTCATGGTCAGCTAATCTACAGTATG the figure was -0.508.
The same measure, in the same setting: with TCGAGTAGGTTACCAATGAGGCATTCAGCTTTCT the figure was 0.0141.
AGTCAAAGTTCATCTAGGTAACGTACGATATGCT registered a PBM binding z-score of 6.96.
Same read-out and setting: with TCTAGGTGGTCACGGAGGTCACACACGACGGGTA the figure was 3.81; with ACTAGCAGGCCAAGGGTCACCCAAGATTAGTCCG, 3.24.
Still for that read-out and setting: as for GATACAGTGTCAGCTAGAGGCCAGAGTATGGAAA, the figure is -0.507.
On the same count and under the same terms, with CCTTCTGGGCCATCAGGTCATTGATATCAACGTT the figure was 1.65; with TCTTGTAGATAAACAGGAGGTTAAGAAAGATCGA, 0.162.
In the case of CCTACTGGGCCAAGGGTCATTGATTCCAATGCTC, the PBM binding z-score was 2.79.
GCTTGGAGATCAAGGTTAAGAAAGACTAAGCTAA displayed a PBM binding z-score of 0.0543.
For the sequence ATCTCTAGGTAAGACTCAGTTCAGCGAAGAACGC, the PBM binding z-score stood at 0.373.
On the same count and under the same terms, with TCTAGTTTGTCACGGAGGTCACACACGACGGGTA the figure was 3.46.
For TCTGGTAGATCAAGCAGGTTAAGAAAGCCTGAGT, the PBM binding z-score is -0.292.
Same read-out and setting: as for TTACCAAGGTGAGCTGAGGCCGTTGATCCAACTC, the figure is 0.053; as for TCTTGTAGCTCAATAGAGGTTAAGAAAGTGCGCT, 0.285; as for ATCTCTAGGGAACCAAGTTCAGTGAATGCCGAAC, -0.221.
On the same count and under the same terms, as for TCTATTAGTTGAAGGACAACCGACGAGTCCGTTT, the figure is 0.875; as for ACTAGCAGGCCAAGTTGGGGTCACTCAAACAAAG, 3.18; as for TTACCAATGTGAGCTGAGGTCGTTGATCCAACTC, 0.612.
Same read-out and setting: as for TCATATAGGTAATACAGGTGAAAATCGGCATCTA, the figure is 1.35.
The sequence TCTGCTAGGTCTGTTGGTCAGCTAACGAGCTGCC displayed a PBM binding z-score of -0.418.
Same read-out and setting: as for TCTAGTTGGTCACGGAGGTCAAACACGACGGGTA, the figure is 4.19.
On the same count and under the same terms, as for TCATTTAGGTAAAAGGTGAAAGTCGGTGTGGTAA, the figure is 1.72; as for CGTCCAAGGTCAGAGAGGGCAGTGAATGCCGAGT, 5.26.
On the same count and under the same terms, as for AATACAGGGTCACTAGGCCAGACTAGGTACGAAT, the figure is 6.12.
ACTTACGGGCCAACGAGGTTATAGCACGCGTATA: the PBM binding z-score turned out to be 0.283.
Take CACCCTAGGTCAGGGCCAGTATAGGAGGAACGTT: the PBM binding z-score stood at 1.9.
On the same count and under the same terms, as for CGAACTAGGTCGTTGACAGGACAGTGAATAGTAA, the figure is 0.598.
Still for that read-out and setting: with TCGAGTAGGTTACCAAAGGGGCATTCAGCTTTCT the figure was 0.363.
Sequence TCTTGTAGACCAGCAGGTTAAGAAAGCTGGCCAA showed a PBM binding z-score of 0.124.
For the sequence CCTATTAGTTGACCATAAGGGCAGCCGAAGCTCG, the PBM binding z-score came out at 0.542.
Still for that read-out and setting: with CATACATGGTCAGCTAGGCCAGAGTAGGGACGGC the figure was -0.504; with TCTTGTAGATCAATAGAGTTTAAGAAAGTGCGCT, 0.426.
The same measure, in the same setting: with AGAATGAGGTTATACGTAGATAAGGGAAGAAAGT the figure was 2.05.

For the next experiment, the system named is LXRa:RXRa (NR concentration 270 nM, RXRa partner concentration 90 nM). The description is as above. In outline: as §1
TCTTGTAGATTAGCAGGTTAAGAAAGCTGGCCAA yielded a PBM binding z-score of 0.641.
Still for that read-out and setting: as for CGAACTAGGTCAGAACAGGACAGTGAAGGATGAT, the figure is 0.689.
Turning to CCTACTGGCCCAAAGGTCATTGATTCCAATGCTC, the PBM binding z-score was 5.12.
For the sequence CGAACCAGGGCATGAGTTGATAGCAAATGCCGAT, the PBM binding z-score was -0.00251.
As to TTCCCAAGGTGAAAGGTCGTTGATGCACGCCTTG, the PBM binding z-score was found to be 3.79.
On the same count and under the same terms, with CCTGCTACGTCATGGTCAGCTAATCTACAGTATG the figure was -0.217; with TCGAGTAGGTTACCAATGAGGCATTCAGCTTTCT, 0.677; with AGTCAAAGTTCATCTAGGTAACGTACGATATGCT, 6.13.
Sequence TCTAGGTGGTCACGGAGGTCACACACGACGGGTA registered a PBM binding z-score of 3.68.
As for ACTAGCAGGCCAAGGGTCACCCAAGATTAGTCCG, the PBM binding z-score turned out to be 2.98.
The sequence GATACAGTGTCAGCTAGAGGCCAGAGTATGGAAA returned a PBM binding z-score of -0.554.
With CCTTCTGGGCCATCAGGTCATTGATATCAACGTT, the PBM binding z-score is 1.19.
On the same count and under the same terms, with TCTTGTAGATAAACAGGAGGTTAAGAAAGATCGA the figure was 1.13.
Sequence CCTACTGGGCCAAGGGTCATTGATTCCAATGCTC registered a PBM binding z-score of 2.59.
Same read-out and setting: with GCTTGGAGATCAAGGTTAAGAAAGACTAAGCTAA the figure was 0.942.
ATCTCTAGGTAAGACTCAGTTCAGCGAAGAACGC returned a PBM binding z-score of 0.369.
Still for that read-out and setting: with TCTAGTTTGTCACGGAGGTCACACACGACGGGTA the figure was 3.54; with TCTGGTAGATCAAGCAGGTTAAGAAAGCCTGAGT, -0.109; with TTACCAAGGTGAGCTGAGGCCGTTGATCCAACTC, -0.536.
For the sequence TCTTGTAGCTCAATAGAGGTTAAGAAAGTGCGCT, the PBM binding z-score stood at 3.13.
In the case of ATCTCTAGGGAACCAAGTTCAGTGAATGCCGAAC, the PBM binding z-score turned out to be 0.011.
On the same count and under the same terms, as for TCTATTAGTTGAAGGACAACCGACGAGTCCGTTT, the figure is 0.862; as for ACTAGCAGGCCAAGTTGGGGTCACTCAAACAAAG, 3.16; as for TTACCAATGTGAGCTGAGGTCGTTGATCCAACTC, 0.222.
Still for that read-out and setting: with TCATATAGGTAATACAGGTGAAAATCGGCATCTA the figure was 1.37.
As to TCTGCTAGGTCTGTTGGTCAGCTAACGAGCTGCC, the PBM binding z-score is -0.439.
On the same count and under the same terms, as for TCTAGTTGGTCACGGAGGTCAAACACGACGGGTA, the figure is 4.67; as for TCATTTAGGTAAAAGGTGAAAGTCGGTGTGGTAA, 1.89.
On the same count and under the same terms, as for CGTCCAAGGTCAGAGAGGGCAGTGAATGCCGAGT, the figure is 3.77; as for AATACAGGGTCACTAGGCCAGACTAGGTACGAAT, 5.24.
The same measure, in the same setting: as for ACTTACGGGCCAACGAGGTTATAGCACGCGTATA, the figure is 0.557; as for CACCCTAGGTCAGGGCCAGTATAGGAGGAACGTT, 2.6.
Consider CGAACTAGGTCGTTGACAGGACAGTGAATAGTAA, for which the PBM binding z-score worked out at 0.178.
Same read-out and setting: with TCGAGTAGGTTACCAAAGGGGCATTCAGCTTTCT the figure was 3.05; with TCTTGTAGACCAGCAGGTTAAGAAAGCTGGCCAA, 0.0452.
The same measure, in the same setting: as for CCTATTAGTTGACCATAAGGGCAGCCGAAGCTCG, the figure is -0.0359.
On the same count and under the same terms, with CATACATGGTCAGCTAGGCCAGAGTAGGGACGGC the figure was -0.26; with TCTTGTAGATCAATAGAGTTTAAGAAAGTGCGCT, 0.959; with AGAATGAGGTTATACGTAGATAAGGGAAGAAAGT, 1.86.

The record behind these values is the supplement of paper PMC6555819.
